Bioassay records: PubChem BioAssay, National Center for Advancing Translational Sciences (NCATS)
D3 antag – D3 dopamine receptor (human) antagonism | D3R cells, DiscoveRx beta-arrestin luminescence, antagonist mode; active compounds read low | max response, negative = inhibition, % | 2.5% of 360,000 active | AID 652054; in the data active = max response below about -50%; inconclusive = no clear call, values can overlap the other calls; also: % is scaled to controls: 0 for no effect and ±100 for the full control effect
Target sequence (P35462 whole entry, looked up): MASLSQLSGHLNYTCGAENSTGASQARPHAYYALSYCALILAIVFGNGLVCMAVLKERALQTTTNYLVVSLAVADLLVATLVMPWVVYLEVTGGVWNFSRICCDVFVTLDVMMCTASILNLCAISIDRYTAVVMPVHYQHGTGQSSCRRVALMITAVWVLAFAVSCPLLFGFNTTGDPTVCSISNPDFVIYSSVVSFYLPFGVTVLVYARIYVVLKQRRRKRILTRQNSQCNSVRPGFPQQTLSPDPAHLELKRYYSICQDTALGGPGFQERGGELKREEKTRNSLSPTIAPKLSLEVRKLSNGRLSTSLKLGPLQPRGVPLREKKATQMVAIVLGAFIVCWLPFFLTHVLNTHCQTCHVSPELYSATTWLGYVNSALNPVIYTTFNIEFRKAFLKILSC
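Cells expressing the human receptor were seeded at 1500 cells/well, incubated overnight at 37 degrees C in 5% CO2, then exposed to library compounds with dopamine controls for 90 minutes at 37 degrees C before luminescent detection.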
TDP1 cell noCPT – qHTS for Inhibitors of human tyrosyl-DNA phosphodiesterase 1 (TDP1): qHTS in cells in absence of CPT; DT40 Tdp1-/- hTDP1 cells, no CPT, ATP luminescence, 48 h; Potency, µM (titrated, usually from 46.2 µM), inactives show at the top dose activity change, negative = growth inhibition, actives largely listed as inhibitors; 15% of 420,000 active; AID 686978, 2013; also: potency is read from the fitted curve at half-maximal effect; % is scaled to controls: 0 for no effect and ±100 for the full control effect; nearly all actives have a fitted effect of over 55% in size
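Camptothecin absent (DMSO only). Human TDP1-complemented DT40 knockout cells, 400 cells/well, 37 °C for minimum 48 hr; ATP measured via CellTiter-Glo, 30 min dark incubation, luminescence.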
DRD3 agonist – agonists of human D3 dopamine receptor; D3R DiscoveRx beta-arrestin cells, luminescence, 90 min; max activation, %; 0.58% of 410,000 active; P35462; AID 652048; in the data active = max activation above about 30%; also: 0% is about no effect
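Cells at 1500/well, incubated overnight, then treated with pinned compounds (dopamine as control) for 90 min at 37 degrees C. DiscoveRx reagent added for 30 - 60 minutes at room temperature; luminescence read.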
ClpP mod – qHTS Assay for Activators of ClpP; ATP-dependent Clp protease proteolytic subunit (Bacillus subtilis (strain 168)), P80244; purified B. subtilis ClpP, FRET peptide cleavage, 20 min; 1.9% of 340,000 active; Potency, µM (series often up to 57.5 µM), for the others: at the top dose activity change, negative = active; AID 651965, 2013; active = well fitted falling curve with a large enough effect; inconclusive = small, poorly fitted or top-dose-only effect; inactive = no such curve, though single readings can be large or run the other way; also: potency is read from the fitted curve at half-maximal effect; the source files actives as falling curves though it sought activators and does not explain the sign; nearly all actives have a fitted effect of over 65% in size
Target sequence (P80244 whole entry, looked up): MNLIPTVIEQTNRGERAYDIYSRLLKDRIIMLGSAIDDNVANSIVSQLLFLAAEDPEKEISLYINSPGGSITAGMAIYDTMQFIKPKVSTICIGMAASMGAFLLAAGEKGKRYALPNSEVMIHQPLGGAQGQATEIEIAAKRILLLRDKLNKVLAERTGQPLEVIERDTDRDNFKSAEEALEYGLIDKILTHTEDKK
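FRET quenching reversal measured ClpP activation: 10 microg/mL B. subtilis ClpP at pH 8 with the FRET-FV decapeptide, read at 430 nm after 320 nm excitation. The 20-min minus 0-min signal was scaled between DMSO/no-enzyme wells and ADEP (5.8 microM final).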
IL1B secr inh – blocks inflammasome-driven IL-1 beta release; AID 743279; THP-1 LPS/ATP IL-1B secretion, AlphaLISA, 16 h; active compounds read low; 4.7% of 360,000 active; activity change, % at 57.5 µM; in the data active = activity change below about -50%; inconclusive = mostly about -30% to -49%; also: % is scaled to controls: 0 for no effect and ±100 for the full control effect
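Secreted IL-1B measured by AlphaLISA bead assay after 16 h compound exposure of THP-1 cells; compounds (final up to 57.5 uM) added 1 h before LPS (250 ng/mL) and ATP (1.25 mM) stimulation; lower signal means less secretion.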
TDP1 cell CPT – growth inhibition of DT40 Tdp1-/-;hTDP1 cells with camptothecin (screen for TDP1 inhibitors) | 12% of 420,000 active | Potency, µM (series often up to 46.2 µM), inactives show top-dose activity change, negative = growth inhibition, hits mostly inhibitors | chicken DT40 Tdp1-/-;hTDP1 cells + 20 nM CPT, ATP luminescence, 48 h; also: potency is read from the fitted curve at half-maximal effect; % is scaled to controls: 0 for no effect and ±100 for the full control effect; nearly all actives have a fitted effect of over 55% in size
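Cell growth measured by CellTiter-Glo luminescence after a minimum 48 h, 37 C compound exposure with 20 nM CPT in Tdp1-knockout DT40 cells stably expressing hTDP1, seeded 400/well; qHTS titration format.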
* hit, by the source's call; ? = inconclusive; nt = no result given; [ ] = another dose, or the depositor's remark. An excerpt weighted towards active compounds, which were near 21% of everything screened. Unless noted, calls follow the shape of the dose curve; as a rule, active = well fitted inhibition curve with a large enough effect; inconclusive = small, poorly fitted or top-dose-only effect; inactive = flat fitted curve, though single readings scatter.

SMILES	D3 antag	TDP1 cell noCPT	DRD3 agonist	ClpP mod	IL1B secr inh	TDP1 cell CPT
O=C(OCc1ccc([N+](=O)[O-])cc1Cl)c1cnccn1	3	-9%	0	nt	-5	-26%
CCN(CC)c1ccc(C(=O)N2CCN(Cc3ccccc3)CC2)cc1	?	?	-9	-2%	-18	?
Cc1ccccc1N1CCN(S(=O)(=O)c2cccs2)CC1	-10	-1%	2	-1%	-54*	-11%
Nc1sccc1C(=O)NCc1ccccc1	-10	15µM*	1	?	7	-116%
COc1ccc(S(=O)(=O)N(Cc2cccs2)C2CCCC2)cc1	-15	12µM*	-10	-3%	-14	18µM*
CCOc1ccc(N=Nc2c(=O)[nH]n3c(=O)cc(C)[nH]c23)cc1	-16	?	-14	-2%	16	21µM*
CCOc1ccc(C(=O)NCC(c2cccs2)N(C)C)cc1OCC (configuration not stated)	-59*	0%	-7	-2%	-13	-27%
CCCCCN(C(=O)CCC(=O)OCC(=O)Nc1cccc(SC)c1)c1c(N)n(CCCC)c(=O)[nH]c1=O	-4	-16%	2	1%	-10	-14%
COc1ccc(C(=O)c2sc3nc(-c4ccccc4)ccc3c2N)cc1OC	7	13µM*	0	1%	15	16µM*
COc1ccc(C(=O)NC(CCSC)C(=O)NCc2nnc3ccccn23)cc1 (configuration not stated)	2	-2%	0	nt	-11	?
Cc1ccc(CNC(=O)[C@H]2O[C@@H](n3cnc4c(N)ncnc43)[C@H](O)[C@@H]2O)o1	?	-2%	-7	-6%	20	-4%
COc1cc(OC)cc(C(=O)Nc2cc3c(cc2N2CCCC2)n(C)c(=O)c(=O)n3C)c1	nt	?	2	?	nt	?
Nc1c(C(=O)Nc2cccc(C(F)(F)F)c2)c2ccccn2c1C(=O)c1ccccc1	nt	?	-13	0%	nt	?
CCCn1cnc2c1c(=O)n(CCCCC(C)=O)c(=O)n2C	nt	-7%	-7	nt	nt	-18%
c1ccc(-c2nnc(CN3CCN(c4ccccn4)CC3)o2)cc1	nt	-20%	98*	-14%	nt	-16%
O=C(COC(=O)CCC(=O)c1ccc(Cl)cc1)NC1CC1	5	-10%	-1	nt	2	-10%
COc1cc(/C=C/C(=O)NC(C)(C)C)ccc1OCc1ccccc1	7	?	-1	-13%	-13	?
COCCCNC(=O)c1sc2nc(C)c(C(=O)Nc3ccc(C)cc3C)c(-c3ccc(Cl)cc3)c2c1N	nt	?	6	-1%	nt	?
O=C(NC(Cc1cc(=O)[nH]c2ccccc12)C(=O)O)c1ccc(Cl)cc1 (configuration not stated)	nt	-10%	2	nt	nt	15%
CC(NC(=O)C(=O)c1cn(CC(=O)N2CCOCC2)c2ccccc12)c1ccccc1 (configuration not stated)	4	25%	-6	-1%	16	-12%
CCn1cc(C(=O)NCCc2ccc(Cl)cc2)c(=O)c2cc(S(=O)(=O)N3CCc4ccccc4C3)ccc21	nt	?	-4	-14%	nt	-1%
COc1ccccc1C1CCN(Cc2c(C)[nH]c3ccccc23)CC1	-89*	5.8µM*	-18	nt	nt	4.6µM*
Cc1cccc(C)c1OCc1cn(CC(=O)c2ccc(O)cc2)nn1	-61*	-5%	-13	-3%	0	-6%
CCc1nc2c(OCc3cccc(Cl)c3)cccn2c1N(C)C(=O)C1CC1	-24	?	-9	-10%	-21	16µM*
O=C1OC(COc2ccc(Br)cc2)CN1c1ccccc1 (configuration not stated)	4	1%	1	-17%	-21	15%
SMILES	D3 antag	TDP1 cell noCPT	DRD3 agonist	ClpP mod	IL1B secr inh	TDP1 cell CPT
COC(=O)C1=C(C(=O)c2ccccc2)C(c2cccs2)n2nnnc2N1 (configuration not stated)	-60*	1%	0	1%	11	28%
O=S(=O)(/N=C(/Sc1ccc(Cl)cc1)c1ccccc1)c1ccccc1	nt	14µM*	nt	?	nt	10µM*
COC(=O)[C@@]1(Cc2ccc(F)cc2)[C@H]2c3cc(C(=O)N4CCCC4)n(C)c3C[C@H]2CN1C(=O)c1ccccc1	-24	16µM*	-11	-3%	-54*	23µM*
O=C(COc1ccc2cc(Br)ccc2c1Br)N1CCOCC1	6	?	-8	2%	-77*	-53%
CN(CCCN1CCOCC1)Cc1cn(C)nc1-c1ccccc1F	-16	-10%	-5	1%	1	23%
Cc1cccc(C)c1NC(=O)/C(=C/c1ccco1)c1ccccc1	-13	13µM*	-4	-2%	-16	18µM*
CCN(C(=O)COC(=O)c1c(C)c(-c2ccccc2)nc2ccccc12)C1CCS(=O)(=O)C1 (configuration not stated)	26	?	0	-6%	5	?
CC(=O)Nc1cn(-c2ccccc2)nc1-c1ccccc1	-12	10%	3	-18%	-79*	1%
O=C1CC(c2cccc(O)c2)c2cc3c(cc2N1)OCO3 (configuration not stated)	nt	-13%	7	-4%	nt	-1%
CC1=NNC(=O)/C1=C\c1cn(-c2ccccc2)nc1-c1ccc(Cl)cc1	?	5.2µM*	7	-3%	-119*	5.2µM*
CC(=O)[C@@]1(O)CC[C@H]2[C@@H]3CCC4=CC(=O)CC[C@]4(C)[C@H]3[C@@H](O)C[C@@]21C	-4	-16%	11	-2%	-12	-18%
Cc1cc(NC(=O)Cc2ccccc2C)no1	-15	-23%	-11	0%	0	23µM*
O=C(N/N=C/c1ccc2ncccc2c1)c1cc(-c2cccs2)nc2ccccc12	40	3.3µM*	24	3%	30	2.9µM*
CCCN(CCC)C(=O)CSc1nc2ccccc2c(=O)n1Cc1ccco1	nt	21µM*	-2	-1%	nt	18µM*
COc1cccc2cc(C(=O)Nc3ccccc3C)/c(=N/O)oc12	-5	16µM*	-5	0%	21	16µM*
COc1ccc(Nc2ccc(S(=O)(=O)N3CCCCCC3)cc2[N+](=O)[O-])cc1	?	23µM*	-12	-2%	?	?
